High-throughput results as filed in PubChem.
Compounds with a hit are over-represented: about 12% of the library has one in this group of screens.
BAZ2B inh: blocks human BAZ2B; AlphaScreen BAZ2B-H3K14Ac peptide displacement; Potency, µM (highest dose often 114 µM), inactives show top-dose activity change, negative = inhibition, hits mostly inhibitors; 4.4% of 360,000 active; further: on the % scale 0 is the no-effect control and ±100 the full control effect; nearly all actives have a fitted effect of over 60% in size
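BAZ2B (50 nM) with biotin-H3(5-23)K14Ac peptide (50 nM) in PBS pH 7.4, 0.01% Tween-20, preformed 30 min, then compound 30 min at room temperature; top concentration 110uM. AlphaScreen streptavidin donor/nickel chelate acceptor beads (10 ug/mL final), 20 min dark, signal read.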
HP1b chromo inh: blocks HP1-beta chromodomain binding to methylated histone tails; P83916; AlphaScreen HP1-beta / biotin-H3K9me3 peptide binding; Potency, µM (titrated, usually from 114 µM), without a hit: at the top dose activity change, negative = inhibition, hits mostly inhibitors; 0.56% of 390,000 active; AID 540317; further: nearly all actives have a fitted effect of over 70% in size
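HP1-beta protein (50 nM final) preincubated 30 min at room temperature with biotinylated H3(1-18)K9me3 peptide (50 nM) in PBS pH 7.4, 0.01% Tween-20, then compound added for 30 min. AlphaScreen streptavidin donor/nickel chelate acceptor beads (10 ug/mL final), 30 min dark, luminescence read.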
G9a inh: blocks human histone lysine methyltransferase G9a | Potency, µM (highest dose often 102 µM), for the others: at the top dose activity, negative = inhibition, actives largely listed as inhibitors | G9a H3K9 monomethylation, AlphaScreen, 2 h | 8.8% of 350,000 active | Q96KQ7; further: on the % scale 0 is the no-effect control and ±100 the full control effect; nearly all actives have a fitted effect of over 75% in size
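G9a (20 nM) preincubated 15 min RT with compounds, then 500 nM biotinylated H3K9 peptide and 20 uM SAM added; 2 h RT reaction. Monomethyl-H3K9 product detected by AlphaScreen with anti-H3K9me1 antibody, streptavidin donor and anti-rabbit IgG acceptor beads.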
PLK1 PBD inh: inhibitors of human PLK1 polo-box domain binding. P53350. Plk1 PBD binding of FITC phosphopeptide, fluorescence polarization. Potency, µM, without a hit: max response, negative = inhibition, usual class: inhibitors. 2.8% of 360,000 active. AID 720504; further: series mostly up to about 57 µM; on the % scale 0 is the no-effect control and ±100 the full control effect; nearly all actives have a fitted effect of over 65% in size
JMJD2A Tudor: inhibitors of human JMJD2A Tudor domain | AID 504339 | 4.4% of 390,000 active | Potency, µM (titrated, usually from 114 µM), for the others: top-dose activity change, negative = inhibition, hits mostly inhibitors | O75164 | AlphaScreen JMJD2A-Tudor / H3K4me3 peptide binding; further: on the % scale 0 is the no-effect control and ±100 the full control effect; nearly all actives have a fitted effect of over 50% in size
Sfp PPTase inh: Sfp phosphopantetheinyl transferase inhibition | Potency, µM, for inactives: largest response in the series, negative = inhibition, hits mostly inhibitors | Biochemical Sfp PPTase activity, qHTS | 3.5% of 310,000 active | AID 1490;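 further: the enzyme is Sfp with the accession as filed and its product quenches rhodamine fluorescence; 0% = enzyme reaction without inhibitor and -100% = no enzyme wells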
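Fluorescence-quenching assay: 15 nM Sfp-PPTase preincubated 15 min at room temperature with compound, then 5 uM rhodamine-CoA and 12.5 uM BHQ-2-labelled YbbR peptide added. Fluorescence (ex 525/em 598 nm) read at start and after 30 min; difference gives rate.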
The depositor's hits bear a star; ? = inconclusive; / = no result shown; [ ] = another dose, or the depositor's remark. The call rests on the fitted dose curve; in most records, active means well fitted curve in the direction sought with a large enough effect; inconclusive means small, poorly fitted or top-dose-only effect, or another doubt; inactive means no such curve, though single readings can be large; an effect the other way counts as inactive or inconclusive. Potency means the concentration at half of the fitted maximal effect.

SMILES	BAZ2B inh	HP1b chromo inh	G9a inh	PLK1 PBD inh	JMJD2A Tudor	Sfp PPTase inh
Clc1ccc(OCCOCCN2CCc3ccccc3C2)c(Cl)c1	9%	71%	-4%[59 µM]	0%	12%	4%
O=C(O)COc1ccccc1C1C2C(=O)N(c3ccc(F)cc3)C(=O)C2ON1c1ccccc1 (stereo not given)	-28%	-6%	1%[12.7 µM]	27µM*	-16%[11.4 µM]	15%
Cc1ccc2[nH]c3c(=O)n4c(nc3c2c1)SCC4	2%	-6%	40%	-12%	-9%	-9%
O=C(CCSc1ccccc1)N1CCCC1	-12%	33%	29%	-20%	6%	17%
COc1ccc(-c2csc(Nc3ncccc3C)n2)cc1	-9%	-2%	18µM*	-5%	?	4%
CCOC(=O)NC1(Nc2ccc(Cl)cn2)Oc2ccccc2O1	?	/	6.3µM*	/	/	32µM*
O=C(NCCN1CCCCC1)Nc1ccc([N+](=O)[O-])cc1	-9%	7%	79µM*	-13%	-12%	6%
CC(C)Cn1nc(NC(=O)c2cccc(Cl)c2)c2cc3ccccc3nc21	17%	60%	40%[59 µM]	/	26%	/
CCc1ccc(C(=O)c2cn(CC(=O)Nc3ccc4c(c3)OCO4)c3cc(OC)c(OC)cc3c2=O)cc1	79µM*	26%	-28%[59 µM]	/	-35%	/
Cc1ccc(-c2ccc(/C=C3\C(=O)ON=C3c3ccccc3)o2)c([N+](=O)[O-])c1	10µM*	-55%	27%[0.501 µM]	1.7µM*	22µM*	22µM*
Cc1ccccc1-n1c(=O)n(Cc2ccccc2)c(=O)c2[nH]cnc21	-1%	12%	21%[59 µM]	-12%	0%	2%
COc1ccccc1N1CCN(C(=S)NC(=O)c2ccc([N+](=O)[O-])cc2)CC1	/	/	/	3%	/	/
O=c1[nH]c2cc3c(cc2cc1C(c1nnnn1Cc1ccccc1)N1CCN2CCCC2C1)OCCO3 (stereo not given)	-38%	26%	?	-8%	-13%	-23%
COC(=O)c1c(NC(=O)Cn2cnc([N+](=O)[O-])n2)sc2c1CCC(C)C2 (stereo not given)	-37%	?	8.9µM*	19µM*	?	32µM*
Cc1ccc(C)c(S(=O)(=O)Nc2ccc(C(=O)N3CCCCC3)cc2)c1	-2%	6%	/	-6%	-10%	16%
CCOC(=O)CC1C(=O)NCCN1c1nc2c(C)cccn2c(=O)c1/C=C1\SC(=S)N(CC(C)C)C1=O (stereo not given)	-4%	/	-32%	/	/	-24%
Cc1cccc(C(=O)OCc2cc(=O)n3nc(C4CC4)sc3n2)c1	0%	25%	-3%[59 µM]	/	1%	/
COc1ccc(-c2nnc(N(C)C(=O)c3ccno3)s2)cc1	-5%	84%	-3%[59 µM]	-2%	-13%	-3%
CCOc1ccc(CCn2c(-c3ccco3)nc3ccccc3c2=O)cc1OCC	?	6%	?	-4%	-23%	56µM*
O=C(Cn1nc(C(=O)O)c2ccccc2c1=O)NCc1ccco1	/	?	-45%	21µM*	-11%[11.4 µM]	7%
COc1ccc(N2CCN(C(=O)COc3ccccc3C#N)CC2)cc1	-32%	1%	?	/	-26%	/
Cc1ccc(-c2nc3s/c(=C\c4ccco4)c(=O)n3n2)cc1	50µM*	-14%	50µM*	-9%	50µM*	2%
COc1ccc(NC(=S)NC23CN4CN(CN(C4)C2)C3)c(OC)c1	-7%	-4%	?	-14%	-31%	-3%
CCN(c1ccccc1)S(=O)(=O)c1cc(C(=O)OC(C)C(=O)Nc2ccc3c(c2)OCCO3)ccc1C (stereo not given)	?	-2%[57 µM]	40µM*	-24%	?	17%
Nc1ccc(CCn2ccnc2)cc1	45µM*	37%	-12%	3%	79µM*	24%
SMILES	BAZ2B inh	HP1b chromo inh	G9a inh	PLK1 PBD inh	JMJD2A Tudor	Sfp PPTase inh
CCC(CC)C(=O)Nc1ccc(S(=O)(=O)N2CCC(c3nc4ccccc4s3)CC2)cc1	0%	52%	?	/	2%	/
Cn1cnc2c(NCc3ccccc3)nc(Cl)nc21	/	20%	/	/	-5%	/
COCCN1CCn2c(nc3cc(Nc4nnc(C)c5ccccc45)ccc32)C1	?	34%	?	-9%	89µM*	6%
O=C(NC(=S)N1CCN(c2ccccn2)CC1)c1ccco1	?	11%	56µM*	-9%	-12%	-27%
CCOc1ccc(CNC(=O)c2cccc(NC(=O)C3=C(C)OCCS3)c2)cc1	50µM*	27%	?	-3%	9%	11%
Cc1ccccc1-c1cncnc1N(C)Cc1ccco1	/	/	/	/	/	50µM*
O=C1/C(=C/c2ccccc2)CCCc2ccccc21	86%	116%	8%[59 µM]	-18%	100µM*	-9%
COc1cccc(N2CCN(c3ccc4nnc(CCC(=O)N5CCC(C)CC5)n4n3)CC2)c1	-23%	0%	-22%	24µM*	?	6%
COc1ccc(N2CCN(C(=O)C(Cc3ccccc3)n3cccc3)CC2)cc1 (stereo not given)	28µM*	?	40µM*	-3%	56µM*	12%
CN(Cc1n[nH]c(=S)n1C)S(=O)(=O)c1ccccc1	2%	26%	/	-6%	5.6µM*	7%
Cc1cc(Nc2ccccc2)c2c([N+](=O)[O-])c(C)cc(C)c2n1	32µM*	40µM*	22µM*	0%	25µM*	-4%
O=C(CCc1nnc2ccc(N3CCC4(CC3)OCCO4)nn12)Nc1ccc(F)cc1	-4%	17%	-2%[59 µM]	13µM*	?	15%
O=C(CCC(=O)c1ccccc1)Nc1cccnc1	2%	24%	?	-5%	11%	24%
Cc1ccc(NC(=O)c2oc3ccccc3c2NC(=O)C2CCCCC2)cc1	21%	84%	32%[59 µM]	/	79µM*	/
CCOc1cc(CNCc2ccc(C(=O)O)cc2)ccc1OC	-36%	61%	/	-15%	2%[11.4 µM]	-13%
O=C1/C(=C\c2ccc(-c3ccccc3[N+](=O)[O-])o2)C(c2ccccc2)=NN1c1ccccc1	6.3µM*	7.9µM*	4µM*	3.4µM*	5.6µM*	-2%
COc1ccc(NC(=O)c2cc3ccccc3o2)cc1	-3%	9%	1%	-12%	-5%	3%
COC(=O)c1ccc(Oc2coc3cc(OCc4ccc([N+](=O)[O-])cc4)ccc3c2=O)cc1	-23%	9%	56µM*	-9%	-26%	-6%
COc1ccc(Cn2nnnc2C(CC(C)C)N2CCC(C(N)=O)CC2)cc1 (stereo not given)	-4%	38%	/	-4%	-4%	5%
Fc1ccc(C(CCNCc2cccs2)c2ccco2)cc1 (stereo not given)	-27%	7%	0%	4%	-16%	9%
O=C(c1ccco1)N1CCN(c2cc(N3CCOCC3)c(F)cc2[N+](=O)[O-])CC1	?	-10%	?	-1%	-28%	-2%
O=c1/c(=C/c2ccco2)sc2n1CN(c1ccccc1)CN=2	-6%	0%	13µM*	-13%	-18%	2%
